What all share (experiment): DAPPL (digital affinity profiling via proximity ligation, sequencing); 10 mM Tris-HCl pH 7.5, 50 mM NaCl, 1 mM DTT, 4% glycerol, room temperature, 30 min; GST-TFs on glutathione beads, 16-mer random dsDNA library, 0.1% formaldehyde crosslink after washing; high values mean tight binding
The target in experiment [1] is T1, FLI1 (Homo sapiens, UniProt Q01543 1-452).
T1 sequence: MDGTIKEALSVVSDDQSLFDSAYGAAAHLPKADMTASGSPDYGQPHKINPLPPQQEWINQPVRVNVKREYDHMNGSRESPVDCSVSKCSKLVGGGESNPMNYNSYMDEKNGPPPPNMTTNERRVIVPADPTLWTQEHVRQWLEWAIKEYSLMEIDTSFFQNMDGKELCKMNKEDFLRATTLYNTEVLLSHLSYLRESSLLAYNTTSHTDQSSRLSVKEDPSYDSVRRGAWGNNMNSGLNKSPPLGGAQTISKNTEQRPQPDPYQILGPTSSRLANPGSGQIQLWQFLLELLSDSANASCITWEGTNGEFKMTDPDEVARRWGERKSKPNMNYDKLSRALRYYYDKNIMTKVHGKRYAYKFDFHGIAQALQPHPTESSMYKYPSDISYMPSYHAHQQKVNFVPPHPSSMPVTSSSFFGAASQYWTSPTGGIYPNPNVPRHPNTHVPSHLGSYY
To be noted: protein: recombinant; tags: N-terminal GST; dsDNA, one strand shown. The essentials: (§1)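 Pools of DNA-barcoded human transcription factors, expressed in yeast as GST fusions on glutathione beads and combined with a tag-only sample, were incubated with 200 nmole of a 16-mer random double-stranded DNA library. Incubation took 30 min at room temperature in Tris/NaCl/DTT/glycerol buffer and was followed by washing, 0.1% formaldehyde crosslinking, proximity ligation (BsaI/T4 ligase, 1 h, 37 °C), PCR amplification and sequencing on an Illumina NextSeq500. Binding signal is the ratio of a hexamer's read frequency for a factor to its frequency for the tag-only sample.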

In experiment [2] the target is T2, ELK1 (Homo sapiens, UniProt P19419 1-428).
T2 sequence: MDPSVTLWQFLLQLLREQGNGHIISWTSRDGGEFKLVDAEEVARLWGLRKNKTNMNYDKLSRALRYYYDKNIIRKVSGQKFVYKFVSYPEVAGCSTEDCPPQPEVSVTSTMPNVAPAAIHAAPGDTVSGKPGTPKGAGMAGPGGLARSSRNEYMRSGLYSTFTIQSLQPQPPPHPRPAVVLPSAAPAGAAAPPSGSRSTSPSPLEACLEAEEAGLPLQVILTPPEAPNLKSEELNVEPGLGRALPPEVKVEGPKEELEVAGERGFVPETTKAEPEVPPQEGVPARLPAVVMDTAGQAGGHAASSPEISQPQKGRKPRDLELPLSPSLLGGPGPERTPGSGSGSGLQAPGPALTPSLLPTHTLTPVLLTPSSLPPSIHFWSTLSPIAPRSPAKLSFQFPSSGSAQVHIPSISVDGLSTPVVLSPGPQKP
To be noted: protein: recombinant; tags: N-terminal GST; dsDNA, one strand shown. The essentials: as §1

The target of experiment [3] is T3, GABPA (Homo sapiens, UniProt Q06546 1-454).
T3 sequence: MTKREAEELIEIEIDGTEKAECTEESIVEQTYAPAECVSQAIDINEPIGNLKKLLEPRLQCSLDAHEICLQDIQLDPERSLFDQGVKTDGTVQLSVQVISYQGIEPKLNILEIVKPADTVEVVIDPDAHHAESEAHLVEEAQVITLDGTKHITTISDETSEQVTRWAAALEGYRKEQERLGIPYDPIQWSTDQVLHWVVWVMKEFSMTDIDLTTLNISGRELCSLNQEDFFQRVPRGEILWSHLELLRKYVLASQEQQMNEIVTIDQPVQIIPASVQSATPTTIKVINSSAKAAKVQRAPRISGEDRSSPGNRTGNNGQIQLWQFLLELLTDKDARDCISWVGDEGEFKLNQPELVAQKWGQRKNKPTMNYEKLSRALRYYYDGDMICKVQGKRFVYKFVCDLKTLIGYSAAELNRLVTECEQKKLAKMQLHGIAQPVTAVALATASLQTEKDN
To be noted: protein: recombinant; tags: N-terminal GST; dsDNA, one strand shown. In outline:
as §1

Experiment [4] deals with ELF1 (Homo sapiens, UniProt P32519 1-619). To be noted: protein: recombinant; tags: N-terminal GST; dsDNA, one strand shown. The essentials: as §1
ELF1, sequence (P32519 whole entry): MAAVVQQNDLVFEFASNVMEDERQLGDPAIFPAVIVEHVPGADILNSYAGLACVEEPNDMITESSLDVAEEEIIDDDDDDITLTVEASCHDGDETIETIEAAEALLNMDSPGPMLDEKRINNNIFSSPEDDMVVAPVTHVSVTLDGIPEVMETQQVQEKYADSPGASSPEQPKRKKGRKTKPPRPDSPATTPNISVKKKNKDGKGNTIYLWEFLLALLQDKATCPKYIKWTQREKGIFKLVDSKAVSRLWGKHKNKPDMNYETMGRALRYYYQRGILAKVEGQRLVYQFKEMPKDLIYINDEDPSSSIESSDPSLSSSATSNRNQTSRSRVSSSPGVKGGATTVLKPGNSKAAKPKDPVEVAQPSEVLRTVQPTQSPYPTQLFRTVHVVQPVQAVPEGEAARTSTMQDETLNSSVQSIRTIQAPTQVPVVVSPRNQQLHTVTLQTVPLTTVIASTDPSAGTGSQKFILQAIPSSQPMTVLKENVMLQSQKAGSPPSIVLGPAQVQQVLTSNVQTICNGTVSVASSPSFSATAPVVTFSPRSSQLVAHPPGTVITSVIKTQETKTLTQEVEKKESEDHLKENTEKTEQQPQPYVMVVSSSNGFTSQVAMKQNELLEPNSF
Experiment [5] concerns the target T4, EHF (Homo sapiens, UniProt Q9NZC4 1-300).
T4 sequence: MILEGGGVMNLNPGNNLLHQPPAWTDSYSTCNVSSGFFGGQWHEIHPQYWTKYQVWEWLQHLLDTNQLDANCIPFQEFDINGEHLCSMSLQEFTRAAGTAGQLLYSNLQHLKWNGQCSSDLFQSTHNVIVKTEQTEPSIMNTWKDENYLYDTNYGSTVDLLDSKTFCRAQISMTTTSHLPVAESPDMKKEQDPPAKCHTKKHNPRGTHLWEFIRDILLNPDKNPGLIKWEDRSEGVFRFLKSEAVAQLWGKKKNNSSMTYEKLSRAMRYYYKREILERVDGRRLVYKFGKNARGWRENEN
Particulars: protein: recombinant; tags: N-terminal GST; dsDNA, one strand shown. In outline: as §1

The target of experiment [6] is SPIB (Homo sapiens, UniProt Q01892 1-262). To be noted: protein: recombinant; tags: N-terminal GST; dsDNA, one strand shown. In outline: as §1
SPIB, sequence (Q01892 whole entry): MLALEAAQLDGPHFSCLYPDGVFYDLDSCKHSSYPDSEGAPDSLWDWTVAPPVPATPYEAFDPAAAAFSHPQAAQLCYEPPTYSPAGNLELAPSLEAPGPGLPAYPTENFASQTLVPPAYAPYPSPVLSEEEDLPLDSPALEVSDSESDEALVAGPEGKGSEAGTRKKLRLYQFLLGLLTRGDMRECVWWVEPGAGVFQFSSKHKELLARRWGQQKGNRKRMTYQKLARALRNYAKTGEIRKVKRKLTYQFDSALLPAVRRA
Experiment [7] has as its target T5, ELK3 (Homo sapiens, UniProt P41970 1-407).
T5 sequence: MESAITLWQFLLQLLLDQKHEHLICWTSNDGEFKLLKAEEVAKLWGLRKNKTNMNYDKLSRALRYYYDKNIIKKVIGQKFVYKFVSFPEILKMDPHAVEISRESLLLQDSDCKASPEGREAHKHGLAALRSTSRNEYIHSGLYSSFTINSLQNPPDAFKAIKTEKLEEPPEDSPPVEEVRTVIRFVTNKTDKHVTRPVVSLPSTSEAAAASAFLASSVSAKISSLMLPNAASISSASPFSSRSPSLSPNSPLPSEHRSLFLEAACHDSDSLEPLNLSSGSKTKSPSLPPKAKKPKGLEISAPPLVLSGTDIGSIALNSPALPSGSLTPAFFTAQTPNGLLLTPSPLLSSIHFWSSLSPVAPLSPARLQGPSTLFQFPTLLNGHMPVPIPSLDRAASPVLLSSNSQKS
To be noted: protein: recombinant; tags: N-terminal GST; dsDNA, one strand shown. The essentials:
as §1

The target in experiment [8] is T6, FEV (Homo sapiens, UniProt Q99581 1-238).
T6 sequence: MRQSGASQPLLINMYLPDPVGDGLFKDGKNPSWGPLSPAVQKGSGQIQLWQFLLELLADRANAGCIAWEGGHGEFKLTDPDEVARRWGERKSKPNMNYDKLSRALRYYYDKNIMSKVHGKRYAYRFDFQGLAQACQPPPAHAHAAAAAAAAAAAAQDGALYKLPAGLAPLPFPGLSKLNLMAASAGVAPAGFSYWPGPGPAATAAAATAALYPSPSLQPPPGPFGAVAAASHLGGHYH
To be noted: protein: recombinant; tags: N-terminal GST; dsDNA, one strand shown. The essentials: as §1

Experiment [9] addresses ETV5 (Homo sapiens, UniProt P41161 1-510). To be noted: protein: recombinant; tags: N-terminal GST; dsDNA, one strand shown. The essentials:
as §1

For experiment [10], the target named is HSF1 (Homo sapiens, UniProt Q00613 1-529). To be noted: protein: recombinant; tags: N-terminal GST; chain copies: 3; dsDNA, one strand shown. In outline: as §1
HSF1, sequence (Q00613 whole entry): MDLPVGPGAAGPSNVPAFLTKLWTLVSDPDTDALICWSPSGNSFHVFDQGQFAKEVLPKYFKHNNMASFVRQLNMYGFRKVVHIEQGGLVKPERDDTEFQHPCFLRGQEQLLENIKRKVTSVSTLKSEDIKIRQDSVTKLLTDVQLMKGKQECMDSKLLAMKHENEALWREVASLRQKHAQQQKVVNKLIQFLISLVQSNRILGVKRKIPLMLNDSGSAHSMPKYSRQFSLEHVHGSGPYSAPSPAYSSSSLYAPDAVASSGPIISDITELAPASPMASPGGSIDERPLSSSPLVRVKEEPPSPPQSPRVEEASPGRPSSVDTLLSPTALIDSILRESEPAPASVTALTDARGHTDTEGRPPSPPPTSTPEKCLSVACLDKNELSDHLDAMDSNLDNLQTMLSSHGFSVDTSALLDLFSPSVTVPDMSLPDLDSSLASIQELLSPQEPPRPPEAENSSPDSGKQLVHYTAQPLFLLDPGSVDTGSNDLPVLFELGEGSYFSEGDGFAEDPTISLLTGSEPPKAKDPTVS
The target in experiment [11] is T7, SPIC (Homo sapiens, UniProt Q8N5J4 1-248).
T7 sequence: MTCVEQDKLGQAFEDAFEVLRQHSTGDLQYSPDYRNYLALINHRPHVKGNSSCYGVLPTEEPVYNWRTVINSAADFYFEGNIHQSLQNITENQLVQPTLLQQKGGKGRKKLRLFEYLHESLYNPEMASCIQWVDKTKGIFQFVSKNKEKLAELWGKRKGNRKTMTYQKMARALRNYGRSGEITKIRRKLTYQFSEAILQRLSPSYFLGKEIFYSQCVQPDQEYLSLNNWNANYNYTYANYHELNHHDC
Particulars: protein: recombinant; tags: N-terminal GST; dsDNA, one strand shown. In outline: as §1

The target in experiment [12] is ELF4 (Homo sapiens, UniProt Q99607 1-663). Particulars: protein: recombinant; tags: N-terminal GST; dsDNA, one strand shown. In outline: as §1
ELF4, sequence (Q99607 whole entry): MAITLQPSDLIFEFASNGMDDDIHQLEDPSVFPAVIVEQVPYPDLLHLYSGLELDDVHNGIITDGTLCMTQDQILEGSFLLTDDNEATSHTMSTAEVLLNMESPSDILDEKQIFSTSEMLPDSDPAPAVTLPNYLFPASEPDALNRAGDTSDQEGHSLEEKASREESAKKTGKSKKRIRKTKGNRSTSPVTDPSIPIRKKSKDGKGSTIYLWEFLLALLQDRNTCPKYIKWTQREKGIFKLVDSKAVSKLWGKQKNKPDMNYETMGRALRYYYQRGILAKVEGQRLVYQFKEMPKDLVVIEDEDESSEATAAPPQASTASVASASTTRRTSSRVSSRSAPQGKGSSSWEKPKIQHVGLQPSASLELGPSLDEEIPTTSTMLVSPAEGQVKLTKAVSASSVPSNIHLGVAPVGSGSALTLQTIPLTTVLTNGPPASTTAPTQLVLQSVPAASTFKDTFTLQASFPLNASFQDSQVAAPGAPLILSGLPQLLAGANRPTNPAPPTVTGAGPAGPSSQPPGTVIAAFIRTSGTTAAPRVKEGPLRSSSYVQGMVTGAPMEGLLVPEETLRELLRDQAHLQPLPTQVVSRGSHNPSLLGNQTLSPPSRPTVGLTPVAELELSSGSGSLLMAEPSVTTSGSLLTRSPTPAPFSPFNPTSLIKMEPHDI
In experiment [13] the target is T8, ELK4 (Homo sapiens, UniProt P28324-2 1-405).
T8 sequence: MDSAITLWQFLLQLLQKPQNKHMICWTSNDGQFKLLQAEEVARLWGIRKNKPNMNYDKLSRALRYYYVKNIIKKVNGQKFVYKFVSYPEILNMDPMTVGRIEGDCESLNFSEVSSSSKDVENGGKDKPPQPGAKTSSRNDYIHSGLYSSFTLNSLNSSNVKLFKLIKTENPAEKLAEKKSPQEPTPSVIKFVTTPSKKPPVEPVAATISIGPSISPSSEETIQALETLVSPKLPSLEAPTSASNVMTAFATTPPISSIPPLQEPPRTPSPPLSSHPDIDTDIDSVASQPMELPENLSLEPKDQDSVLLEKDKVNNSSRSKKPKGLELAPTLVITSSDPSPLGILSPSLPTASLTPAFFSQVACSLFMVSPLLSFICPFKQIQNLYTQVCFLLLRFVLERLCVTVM
To be noted: protein: recombinant; tags: N-terminal GST; dsDNA, one strand shown. In outline: as §1

Experiment [14] deals with T9, ETV2 (Homo sapiens, UniProt O00321 1-342).
T9 sequence: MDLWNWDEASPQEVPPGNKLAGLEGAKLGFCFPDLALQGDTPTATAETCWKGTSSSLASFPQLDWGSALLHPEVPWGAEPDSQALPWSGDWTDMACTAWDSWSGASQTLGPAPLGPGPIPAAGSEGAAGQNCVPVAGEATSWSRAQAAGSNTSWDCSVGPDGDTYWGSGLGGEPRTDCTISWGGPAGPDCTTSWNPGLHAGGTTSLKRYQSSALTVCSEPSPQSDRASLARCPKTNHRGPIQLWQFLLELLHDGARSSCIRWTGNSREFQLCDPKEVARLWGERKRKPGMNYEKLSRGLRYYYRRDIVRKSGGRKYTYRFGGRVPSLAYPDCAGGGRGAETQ
Particulars: protein: recombinant; tags: N-terminal GST; dsDNA, one strand shown. The essentials:
as §1

Experiment [15] has as its target T10, ELF3 (Homo sapiens, UniProt P78545 1-371).
T10 sequence: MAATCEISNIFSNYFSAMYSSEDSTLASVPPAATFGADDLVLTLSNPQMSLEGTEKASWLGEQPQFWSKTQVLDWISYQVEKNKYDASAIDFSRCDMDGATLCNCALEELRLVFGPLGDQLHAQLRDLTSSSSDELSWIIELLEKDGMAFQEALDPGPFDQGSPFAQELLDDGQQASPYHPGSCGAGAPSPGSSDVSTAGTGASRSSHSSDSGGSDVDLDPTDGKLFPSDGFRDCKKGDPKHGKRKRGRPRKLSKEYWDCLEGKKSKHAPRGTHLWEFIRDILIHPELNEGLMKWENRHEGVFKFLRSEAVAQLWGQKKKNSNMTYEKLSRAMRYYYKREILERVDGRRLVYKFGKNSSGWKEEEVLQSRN
To be noted: protein: recombinant; tags: N-terminal GST; dsDNA, one strand shown. In outline: as §1

In experiment [16] the target is CRX (Homo sapiens, UniProt O43186 1-299). Particulars: protein: recombinant; tags: N-terminal GST; dsDNA, one strand shown. In outline:
as §1

Experiment [17] has as its target ETV1 (Homo sapiens, UniProt P50549 1-477). To be noted: protein: recombinant; tags: N-terminal GST; dsDNA, one strand shown. In outline:
as §1

ETV1, sequence (P50549 whole entry): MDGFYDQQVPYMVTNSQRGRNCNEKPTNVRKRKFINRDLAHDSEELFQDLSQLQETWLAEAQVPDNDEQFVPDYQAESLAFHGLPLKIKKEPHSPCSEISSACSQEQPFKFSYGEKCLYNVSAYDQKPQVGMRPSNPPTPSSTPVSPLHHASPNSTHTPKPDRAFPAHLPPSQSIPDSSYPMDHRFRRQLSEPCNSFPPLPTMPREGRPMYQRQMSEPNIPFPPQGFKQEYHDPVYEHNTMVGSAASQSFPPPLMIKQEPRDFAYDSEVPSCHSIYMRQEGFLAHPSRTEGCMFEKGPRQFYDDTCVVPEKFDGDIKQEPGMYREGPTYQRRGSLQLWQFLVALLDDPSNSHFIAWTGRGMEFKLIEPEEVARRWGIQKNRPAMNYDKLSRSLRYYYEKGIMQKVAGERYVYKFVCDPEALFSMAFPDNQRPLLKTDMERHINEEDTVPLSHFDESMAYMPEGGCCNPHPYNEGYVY
ETV5, sequence (P41161 whole entry): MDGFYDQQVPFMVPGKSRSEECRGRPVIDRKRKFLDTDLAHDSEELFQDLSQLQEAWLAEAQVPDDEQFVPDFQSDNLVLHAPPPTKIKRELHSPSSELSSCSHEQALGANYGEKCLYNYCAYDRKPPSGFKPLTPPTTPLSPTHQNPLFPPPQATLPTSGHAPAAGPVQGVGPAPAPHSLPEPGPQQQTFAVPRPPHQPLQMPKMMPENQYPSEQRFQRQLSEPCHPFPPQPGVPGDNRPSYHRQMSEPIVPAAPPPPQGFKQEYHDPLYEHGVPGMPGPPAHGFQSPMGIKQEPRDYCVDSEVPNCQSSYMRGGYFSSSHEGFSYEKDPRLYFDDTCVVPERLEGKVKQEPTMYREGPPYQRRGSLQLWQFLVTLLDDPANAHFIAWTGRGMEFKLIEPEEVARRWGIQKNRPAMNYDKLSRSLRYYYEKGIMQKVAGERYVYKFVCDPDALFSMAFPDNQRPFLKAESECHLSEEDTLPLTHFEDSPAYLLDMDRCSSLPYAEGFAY
CRX, sequence (O43186 whole entry): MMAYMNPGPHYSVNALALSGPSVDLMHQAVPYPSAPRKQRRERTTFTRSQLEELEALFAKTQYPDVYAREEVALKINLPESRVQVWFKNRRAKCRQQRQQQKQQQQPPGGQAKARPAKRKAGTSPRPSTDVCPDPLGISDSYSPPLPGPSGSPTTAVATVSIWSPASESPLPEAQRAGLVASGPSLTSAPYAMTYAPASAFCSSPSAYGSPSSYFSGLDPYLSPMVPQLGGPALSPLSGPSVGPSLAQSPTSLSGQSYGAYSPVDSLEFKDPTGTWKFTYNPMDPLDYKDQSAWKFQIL

As for CCGAAG, the binding signal in experiment [1] was 1.12 fold enrichment (6-mer frequency, TF over GST control); in experiment [2], 1.09 fold enrichment (6-mer frequency, TF over GST control); in experiment [3], 1.12 fold enrichment (6-mer frequency, TF over GST control); in experiment [4], 1 fold enrichment (6-mer frequency, TF over GST control); in experiment [5], 1.03 fold enrichment (6-mer frequency, TF over GST control); in experiment [6], 1.04 fold enrichment (6-mer frequency, TF over GST control). The binding signal in experiment [7] is 1.03 fold enrichment (6-mer frequency, TF over GST control); in experiment [8] it was 1.04 fold enrichment (6-mer frequency, TF over GST control); in experiment [9], 1.02 fold enrichment (6-mer frequency, TF over GST control); in experiment [10], 1.35 fold enrichment (6-mer frequency, TF over GST control); in experiment [11], 1.23 fold enrichment (6-mer frequency, TF over GST control); in experiment [12], 1.05 fold enrichment (6-mer frequency, TF over GST control). In addition, the binding signal was 1.2 fold enrichment (6-mer frequency, TF over GST control) in experiment [13]; 1.31 fold enrichment (6-mer frequency, TF over GST control) in experiment [14]; 1.02 fold enrichment (6-mer frequency, TF over GST control) in [15]; 1.11 fold enrichment (6-mer frequency, TF over GST control) in experiment [16]; 1.01 fold enrichment (6-mer frequency, TF over GST control) in experiment [17].
